19 molecules from PubChem BioAssay AID504537 (National Center for Advancing Translational Sciences (NCATS), 2011) can be followed below.

Results filed as inconclusive are left out. Activity calls are given as the source filed them. No rule for the calls is given here.

Chain of Histone-lysine N-methyltransferase 2A (Homo sapiens) (Q03164 whole entry, looked up, the tested form may be a part): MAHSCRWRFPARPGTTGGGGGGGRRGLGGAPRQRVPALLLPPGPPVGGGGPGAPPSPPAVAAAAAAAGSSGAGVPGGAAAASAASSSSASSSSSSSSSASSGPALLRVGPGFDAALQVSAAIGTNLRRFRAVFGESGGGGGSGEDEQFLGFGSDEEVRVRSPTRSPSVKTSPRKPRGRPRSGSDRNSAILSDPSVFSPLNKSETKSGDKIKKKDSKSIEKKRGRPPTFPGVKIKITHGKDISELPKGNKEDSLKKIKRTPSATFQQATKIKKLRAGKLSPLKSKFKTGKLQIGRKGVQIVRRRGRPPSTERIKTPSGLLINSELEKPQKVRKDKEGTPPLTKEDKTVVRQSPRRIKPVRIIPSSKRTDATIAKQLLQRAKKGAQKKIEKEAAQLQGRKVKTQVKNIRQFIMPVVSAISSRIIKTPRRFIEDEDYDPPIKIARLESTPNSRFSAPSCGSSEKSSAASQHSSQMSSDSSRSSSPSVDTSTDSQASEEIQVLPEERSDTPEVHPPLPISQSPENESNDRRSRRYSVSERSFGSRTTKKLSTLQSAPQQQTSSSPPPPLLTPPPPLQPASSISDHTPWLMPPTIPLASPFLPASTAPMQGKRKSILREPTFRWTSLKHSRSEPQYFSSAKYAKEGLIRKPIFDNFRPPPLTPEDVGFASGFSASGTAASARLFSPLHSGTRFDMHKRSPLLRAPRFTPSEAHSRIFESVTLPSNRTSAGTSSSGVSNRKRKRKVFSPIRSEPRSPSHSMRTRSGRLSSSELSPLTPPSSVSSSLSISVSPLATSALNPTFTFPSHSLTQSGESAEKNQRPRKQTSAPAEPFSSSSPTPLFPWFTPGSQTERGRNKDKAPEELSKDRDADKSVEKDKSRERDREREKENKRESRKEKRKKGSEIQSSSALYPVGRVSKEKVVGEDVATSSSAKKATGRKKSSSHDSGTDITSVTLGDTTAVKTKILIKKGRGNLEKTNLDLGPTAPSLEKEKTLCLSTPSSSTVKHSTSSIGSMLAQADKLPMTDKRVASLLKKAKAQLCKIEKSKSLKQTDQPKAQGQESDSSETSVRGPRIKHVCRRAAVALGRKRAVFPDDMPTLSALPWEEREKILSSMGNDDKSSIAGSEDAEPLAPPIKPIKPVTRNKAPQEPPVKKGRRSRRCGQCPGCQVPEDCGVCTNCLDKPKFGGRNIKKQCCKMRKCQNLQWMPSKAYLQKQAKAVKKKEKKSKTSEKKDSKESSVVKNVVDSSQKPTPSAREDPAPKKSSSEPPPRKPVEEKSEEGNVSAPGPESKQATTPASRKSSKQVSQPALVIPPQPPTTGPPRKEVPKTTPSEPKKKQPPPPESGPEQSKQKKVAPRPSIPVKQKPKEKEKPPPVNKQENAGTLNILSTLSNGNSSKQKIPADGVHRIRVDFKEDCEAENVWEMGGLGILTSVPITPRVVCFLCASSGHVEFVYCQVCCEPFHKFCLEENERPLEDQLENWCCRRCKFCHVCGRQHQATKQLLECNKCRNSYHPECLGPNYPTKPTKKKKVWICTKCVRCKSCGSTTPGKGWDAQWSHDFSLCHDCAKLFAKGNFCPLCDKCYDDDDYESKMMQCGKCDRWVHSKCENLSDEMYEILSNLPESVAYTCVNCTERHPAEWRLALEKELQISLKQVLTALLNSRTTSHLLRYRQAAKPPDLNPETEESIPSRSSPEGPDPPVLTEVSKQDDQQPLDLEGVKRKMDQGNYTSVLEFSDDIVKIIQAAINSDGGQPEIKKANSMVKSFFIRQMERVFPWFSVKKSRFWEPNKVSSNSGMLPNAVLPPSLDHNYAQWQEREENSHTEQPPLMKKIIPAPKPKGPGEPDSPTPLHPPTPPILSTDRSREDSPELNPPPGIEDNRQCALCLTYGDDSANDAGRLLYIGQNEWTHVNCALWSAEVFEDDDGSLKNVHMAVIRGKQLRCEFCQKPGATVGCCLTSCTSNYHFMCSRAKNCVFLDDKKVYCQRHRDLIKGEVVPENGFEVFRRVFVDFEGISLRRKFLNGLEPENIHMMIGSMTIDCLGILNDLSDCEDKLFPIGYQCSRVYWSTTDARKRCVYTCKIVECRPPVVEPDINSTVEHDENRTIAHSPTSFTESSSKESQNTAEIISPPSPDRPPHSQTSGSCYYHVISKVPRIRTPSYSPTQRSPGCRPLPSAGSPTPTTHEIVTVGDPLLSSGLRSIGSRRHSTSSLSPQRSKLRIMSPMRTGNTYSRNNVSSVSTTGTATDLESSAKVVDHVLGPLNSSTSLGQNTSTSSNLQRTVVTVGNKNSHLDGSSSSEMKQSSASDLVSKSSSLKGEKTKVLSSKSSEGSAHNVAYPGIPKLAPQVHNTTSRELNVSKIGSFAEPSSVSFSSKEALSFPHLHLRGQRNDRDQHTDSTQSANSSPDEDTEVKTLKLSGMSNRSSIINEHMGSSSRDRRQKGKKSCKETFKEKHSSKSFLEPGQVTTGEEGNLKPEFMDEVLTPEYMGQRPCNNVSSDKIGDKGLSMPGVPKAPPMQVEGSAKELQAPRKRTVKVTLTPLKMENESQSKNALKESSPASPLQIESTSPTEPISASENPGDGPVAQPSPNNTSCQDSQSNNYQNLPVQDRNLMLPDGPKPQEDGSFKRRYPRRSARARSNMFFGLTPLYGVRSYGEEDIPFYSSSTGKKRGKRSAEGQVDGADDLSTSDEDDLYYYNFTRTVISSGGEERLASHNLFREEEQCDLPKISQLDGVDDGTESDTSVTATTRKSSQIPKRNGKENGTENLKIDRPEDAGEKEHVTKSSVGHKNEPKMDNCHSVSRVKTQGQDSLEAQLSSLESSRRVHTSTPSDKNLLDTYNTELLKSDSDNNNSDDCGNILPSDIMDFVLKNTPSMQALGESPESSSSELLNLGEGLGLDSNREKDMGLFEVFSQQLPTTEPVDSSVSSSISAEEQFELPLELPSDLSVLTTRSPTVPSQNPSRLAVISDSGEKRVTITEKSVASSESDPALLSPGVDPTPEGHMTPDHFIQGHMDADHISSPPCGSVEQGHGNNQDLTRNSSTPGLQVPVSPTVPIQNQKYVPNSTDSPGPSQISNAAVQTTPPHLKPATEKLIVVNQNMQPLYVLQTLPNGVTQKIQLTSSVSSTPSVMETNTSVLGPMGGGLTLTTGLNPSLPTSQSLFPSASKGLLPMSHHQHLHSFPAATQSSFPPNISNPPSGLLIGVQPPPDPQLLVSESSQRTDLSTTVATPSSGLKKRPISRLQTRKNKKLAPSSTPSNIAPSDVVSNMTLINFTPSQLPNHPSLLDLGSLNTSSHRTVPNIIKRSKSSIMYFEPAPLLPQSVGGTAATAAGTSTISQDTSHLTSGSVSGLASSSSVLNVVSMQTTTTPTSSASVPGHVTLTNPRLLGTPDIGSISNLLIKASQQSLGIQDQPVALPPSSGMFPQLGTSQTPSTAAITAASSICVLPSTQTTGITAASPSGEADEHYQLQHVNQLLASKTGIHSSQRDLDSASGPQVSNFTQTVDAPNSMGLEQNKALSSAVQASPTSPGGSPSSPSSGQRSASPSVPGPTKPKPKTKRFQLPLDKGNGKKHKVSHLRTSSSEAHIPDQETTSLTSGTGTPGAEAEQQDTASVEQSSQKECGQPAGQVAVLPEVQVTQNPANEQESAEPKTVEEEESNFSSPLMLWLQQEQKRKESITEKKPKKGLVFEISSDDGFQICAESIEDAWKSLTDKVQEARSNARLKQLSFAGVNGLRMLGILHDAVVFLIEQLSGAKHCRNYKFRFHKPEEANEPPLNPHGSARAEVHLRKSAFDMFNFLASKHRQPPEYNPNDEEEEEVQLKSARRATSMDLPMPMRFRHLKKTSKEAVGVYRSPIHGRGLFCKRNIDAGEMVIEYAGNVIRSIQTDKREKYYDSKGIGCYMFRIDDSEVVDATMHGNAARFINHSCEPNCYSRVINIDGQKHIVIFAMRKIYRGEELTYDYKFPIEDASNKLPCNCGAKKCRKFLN

The assay deals with Histone-lysine N-methyltransferase 2A (Homo sapiens) (UniProt Q03164). Briefly: Inhibitor SAR for Compounds Targeting the Menin-MLL Interaction in MLL Related Leukemias: Competition With Fluorescein Labeled MLL-derived Peptide. To be noted: Menin-MLL fluorescein peptide fluorescence polarization competition. From the text:
qHTS Assay for Inhibitors Targeting the Menin-MLL Interaction in MLL Related Leukemias NIH Chemical Genomics Center [NCGC] NIH Molecular Libraries Probe Centers Network [MLPCN] MLPCN Grant: MH084875-01A1 Assay Submitter (PI): Jolanta Grembecka, Tomasz Cierpicki, University of Virginia Translocations of the MLL (Mixed Lineage Leukemia) gene are frequently found in human leukemias affecting both children and adults. Fusion of MLL to one of more than 60 genes results in generation of oncogenic proteins upregulating Hox genes, which are vital to blood cell development. Patients harboring fusion of the MLL gene suffer from aggressive leukemias and respond poorly to available therapies. All of the oncogenic fusion proteins have a preserved N-terminal fragment of MLL that has been identified to interact with menin. It has been recently discovered that association with menin is critical to the leukemogenic activity of the MLL fusion oncoproteins. Selective targeting of the menin-MLL interaction could provide an attractive therapeutic approach to develop novel drugs for MLL-related leukemias. Small molecules blocking the menin-MLL interaction should reverse the oncogenic potential of MLL fusion proteins. We have developed and optimized a fluorescence polarization-based assay for the identification of Menin-MLL inhibitors. The assay was run employing two different MLL-derived peptides. The present assay uses a 12 amino acid peptide labeled with fluorescein at its N-terminus. This peptide consists of the menin high affinity binding motif from MLL and is potently bound by menin. Another peptide with a mutated sequence, labeled with Texas Red, was used in parallel as a less stringent screen for inhibitors. The present assay was run to characterize initial structure activity relationships.
The Menin protein, the MLL-wild type (w.t.) derived peptide (N-terminal 12 amino acids), the MLL-derived peptide labeled with Texas Red and the MLL-w.t. peptide labeled with Fluorescein were kindly supplied by laboratory of Dr. Jolanta Grembecka, University of Virginia. All protein and peptide solutions were stored in single use aliquots at -80C. The Eu3+ Cyrptate-conjugated mouse monoclonal antibody anti-6 Histidine (Eu3+-AB) and the Streptavidin-XL665 conjugate (XL665) were purchased from Cisbio International (Bedford, MA). All antibody and XL665 conjugate solution stocks were stored in single use aliquots at -20C. The Buffer components for all assays were purchased from Sigma-Aldrich (St. Louis, MO) and Invitrogen (Carlsbad, CA). FP Assay Reagents: 1. FP reaction buffer: 50 mM Tris-HCl pH 7.5, 50 mM NaCl, 1mM DTT. Before use, 0.05% BSA is added. 2. Menin protein, MLL-w.t. labeled with fluorescein, MLL-mutant peptide labeled with texas red. Stored in singe use aliquots at -80C. 3. MLL-w.t. unlabeled peptide as positive control: 10 uM final in FP buffer. FP Assay Procedure: 1. Prepare Menin at 200 nM, MLL-w.t.-fluorescein at 25 nM, and MLL-mutant-texas red at 50 nM mixture in FP buffer. 2. Prepare Menin at 200 nM, MLL-w.t.-fluorescein at 25 nM, MLL-mutant-texas red at 50 nM, and 10 uM MLL-w.t. unlabeled mixture in FP buffer. 3. Prepare MLL-w.t.-fluorescein at 25 nM and MLL-mutant-texas red at 50 nM mixture in FP buffer. 3. Dispense 4 ul per well of reagent in step 1 in columns 2, 4 - 48 in a black 1536 well plate, dispense 4 ul per well of reagents from steps 2 and 3 in columns 1 and 3 respectively. Incubate plate at ambient for 15 minutes. 4. Transfer 23 nl per well of compound to plate and incubate at ambient for 1 hr. 5. Read fluorescence polarization for each label using the PerkinElmer Envision. Envision protocol for fluorescein: FITC FP Dual Enh Mirror, Excitation filter 480, Emission filter (1) P-pol 535, Emission filter (2) S-pol 535 Envision protocol for texas red: FP Dual Enh Mirror, Excitation filter 555, Emission filter (1) P-pol 632, Emission filter (2) S-pol 632
A general note: Polarisation of emitted light reports the rotation of a fluorescent probe.
For the molecule `c1ccc(OCCCN2CCC(=C(c3ccccc3)c3ccccc3)CC2)cc1`, the outcome was “inactive; no saturation, 42% inh at 2mm”.

Take `FC(F)(F)Oc1ccc(OCCCN2CCC(C(c3ccccc3)c3ccccc3)CC2)cc1`: the outcome was “inactive; no saturation, 12%inh at 2mm”.

Consider `O=C(O)c1ccc(OCCCN2CCC(C(O)(c3ccccc3)c3ccccc3)CC2)cc1`, for which the outcome is “inactive; no saturation, 34% inh. at 1mm”.

With `CC(C)(C(=O)O)c1ccc(C(O)CCCN2CCC(C(O)(c3ccccc3)c3ccccc3)CC2)cc1` (centres undefined), the outcome was “inactive; no activity up to 2 mm”.

On to `N#Cc1ccc(COCCN2CCC(C(O)(c3ccccc3)c3ccccc3)CC2)cc1`, for which the outcome was “inactive; no saturation, 50% inh at 1mm”.

With `FC(F)(F)c1ccc(OCCCN2CCC(=C(c3ccccc3)c3ccccc3)CC2)cc1`, the outcome was “inactive; no saturation, 25% inh at 2mm”.

Turning to `N#Cc1ccc(OCCCN2CCC(C(O)(c3ccccc3)c3ccccc3)CC2)cc1F`, the Potency is 26.5 µM (active).

As for `Cc1ccc(OCCCN2CCC(=C(c3ccccc3)c3ccccc3)CC2)cc1`, the outcome is “inactive; no saturation, 25% inh at 2mm”.

Regarding `FC(F)(F)Oc1ccc(OCCCN2CCC(=C(c3ccccc3)c3ccccc3)CC2)cc1`, the outcome was “inactive; no saturation, 12%inh at 2mm”.

Regarding `OC(c1ccccc1)(c1ccccc1)C1CCN(CCCOc2ccc(-c3nn[nH]n3)cc2)CC1`, the outcome is “inactive; interference with assay at higher dose, inactive up to 100 um”.

On to `OC(c1ccccc1)(c1ccccc1)C1CCN(CCCOc2ccc(-n3ccnn3)cc2)CC1`, for which the Potency is 29 µM (active).

For the molecule `NCc1ccc(OCCCN2CCC(C(O)(c3ccccc3)c3ccccc3)CC2)cc1`, the Potency was 7.6 µM (active).

Regarding `FC(F)(F)c1ccc(OCCCN2CCC(C(c3ccccc3)c3ccccc3)CC2)cc1`, the outcome is “inactive; no saturation, 36% inh at 2mm”.

Regarding `[N-]=[N+]=Nc1ccc(OCCCN2CCC(C(O)(c3ccccc3)c3ccccc3)CC2)cc1`, the Potency is 58 µM (active).

Regarding `OC(c1ccccc1)(c1ccccc1)C1CCN(CCCOc2ccc(C(F)(F)F)cc2)CC1`, the Potency was 52 µM (active).

As for `N#Cc1ccc(OCCCN2CCC(C(O)(c3ccccc3)C(F)(F)F)CC2)cc1` (centres undefined), the Potency was 31 µM (active).

As to `CC(C)c1ccc(OCCCN2CCC(=C(c3ccccc3)c3ccccc3)CC2)cc1`, the outcome is “inactive; no saturation, 15% inh at 1mm”.

`Nc1ccc(OCCCN2CCC(C(O)(c3ccccc3)c3ccccc3)CC2)cc1`: the Potency was 60.5 µM (active).

As to `COc1ccccc1C(=O)Nc1ccnn1C1CCN(CC2CCCCC2)CC1`, the Potency was 42 µM (active).
